Drawing on PubChem BioAssay (EPA / NIEHS), this text covers outcome and AC50 for six molecules.

Active and inactive are the calls of the source. How the source made its calls: active means hit-call score of the fitted dose curve at least 0.9, where 1 is the maximum; inactive means score below 0.9.

For assay [1], the target named is Transcription factor E2F1 (Homo sapiens) (UniProt Q01094). As to the kind of experiment: ATG_E2F_CIS: Attagene CIS-FACTORIAL HepG2 Assay for human E2F Transcription Factor 1 (AID 2282935). As to conditions: HepG2 Attagene cis-reporter, E2F reporter RNA transcripts; actives raise or lower the signal. In short, it runs like this: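 First, HepG2 cells were transfected with reporter transcription units. Next, they were dosed for 24 h. Then RNA was isolated, converted to cDNA, PCR-amplified, FAM-labeled, HpaI-digested and analyzed by capillary electrophoresis.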

The nature of assay [2]: ATG_E_Box_CIS: Attagene CIS-FACTORIAL HepG2 Assay for human Enhancer Box (E-box) (AID 2282936). As to conditions: HepG2 E-box cis-reporter transcription, actives raise or lower the signal. The method in brief: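 Endogenous transcription factor activity was sensed in human HepG2 liver cells through transfected cis-promoter reporter units. After 24 h of dosing, total RNA was reverse-transcribed and reporter cDNA resolved by capillary electrophoresis.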

Assay [3] in a line: ATG_M_61_CIS: Attagene CIS-FACTORIAL HepG2 Assay for M61 Transcription Factor (Internal Marker) (AID 2282937). As to conditions: HepG2 Attagene CIS-FACTORIAL M61 internal marker reporter; actives raise or lower the signal. In short, it runs like this: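 Readout is reporter mRNA by RT-PCR, fluorescent primer extension and capillary electrophoresis, with gain or loss fitted relative to DMSO. Transfected HepG2 cells carrying endogenous-TF-driven cis reporters were exposed to chemicals for 24 hours.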

Assay [4] is described as follows: ATG_EGR_CIS: Attagene CIS-FACTORIAL HepG2 Assay for human Early Growth Response 1 (EGR1) (AID 2282938). The conditions noted are these: HepG2 Attagene CIS-FACTORIAL EGR reporter mRNA; actives raise or lower the signal. In short, it runs like this:
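After 24 h compound exposure, RNA from reporter-transfected HepG2 cells was reverse-transcribed, PCR-amplified, fluorescently labelled and resolved by capillary electrophoresis. EGR1 reporter transcript changes, up or down, were fitted against DMSO, reflecting endogenous transcription-factor activity.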

A short description of assay [5]: ATG_M_19_CIS: Attagene CIS-FACTORIAL HepG2 Assay for M19 Transcription Factor (Internal Marker) (AID 2282939). The conditions noted are these: HepG2 Attagene CIS-FACTORIAL M19 internal marker reporter; actives raise or lower the signal. The method in brief:
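Background-control endpoint from a multiplexed HepG2 reporter panel. Cells carrying cis-regulated reporter constructs are treated 24 h, then reporter transcripts are amplified, fluorescently labelled and sized by capillary electrophoresis. DMSO defines baseline.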

Assay [6] can be described thus: ATG_ERE_CIS: Attagene CIS-FACTORIAL HepG2 Assay for Estrogen Response Element (ERE) (AID 2282940). As to conditions: HepG2 ERE cis-reporter, Attagene RNA transcript; actives raise or lower the signal. In short, it runs like this:
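Cells used were human hepatoma HepG2, transfected with multiple reporter transcription units under cis-regulatory promoters. Reporter mRNA, read 24 h post-dosing via fluorescent RT-PCR products on capillary electrophoresis, was fitted bidirectionally relative to DMSO.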

The nature of assay [7]: ATG_Ets_CIS: Attagene CIS-FACTORIAL HepG2 Assay for human Erythroblast Transformation Specific (ETS) (AID 2282941). As to conditions: HepG2 ETS cis-reporter transcription, actives raise or lower the signal. The method in brief:
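Cis-regulated reporter mRNA induction in HepG2 (transient transfection), 24 h exposure, RT-PCR plus capillary electrophoresis detection; DMSO serves as negative control and baseline.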

In assay [8] the target is Hepatocyte nuclear factor 3-beta (Homo sapiens) (UniProt Q9Y261). Nature of the assay: ATG_FoxA2_CIS: Attagene CIS-FACTORIAL HepG2 Assay for human Forkhead box A2 (FOXA2) (AID 2282942). As to conditions: HepG2 cis-reporter transcription factor activity, 24 h; actives raise or lower the signal. The method in brief:
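Endogenous transcription factor activity is captured via cis-element-driven reporter transcripts in transfected HepG2. Total RNA taken at 24 h post-dosing; labelled RT-PCR products resolved by capillary electrophoresis. Gain or loss fitted versus DMSO.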

The nature of assay [9]: ATG_FoxO_CIS: Attagene CIS-FACTORIAL HepG2 Assay for human Forkhead box O (FoxO) (AID 2282943). As to conditions: HepG2 Attagene cis-reporter, FoxO element, mRNA; actives raise or lower the signal. The method in brief: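 Values reflect reporter mRNA induction or loss in HepG2 cells 24 h post-dosing, fitted bidirectionally with DMSO as negative control and baseline. Detection used RT-PCR and fluorescence capillary electrophoresis.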

A short description of assay [10]: ATG_GATA_CIS: Attagene CIS-FACTORIAL HepG2 Assay for human GATA Binding Protein (AID 2282944). As to conditions: HepG2 GATA cis-element reporter, Attagene multiplex mRNA; actives raise or lower the signal. The method in brief: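 Endogenous transcription factor activity was captured through cis-promoter-driven reporters in transfected HepG2 cells. After 24 h exposure, reporter transcripts were quantified by RT-PCR with fluorescent capillary electrophoresis, and responses fitted both directions against DMSO.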

A short description of assay [11]: ATG_GLI_CIS: Attagene CIS-FACTORIAL HepG2 Assay for human Zinc Finger Protein GLI1 (AID 2282945). As to conditions: HepG2, Attagene cis-factorial reporter mRNA, GLI element; actives raise or lower the signal. In short, it runs like this: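 HepG2 cells transiently transfected with cis-promoter multiplexed reporter units report endogenous transcription factor activity. After 24 h chemical exposure, reporter mRNA was quantified by RT-PCR, 6-FAM labelling, HpaI digestion and capillary electrophoresis, with bidirectional fitting against DMSO.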

Assay [12] can be described thus: ATG_GRE_CIS: Attagene CIS-FACTORIAL HepG2 Assay for human Glucocorticoid Response Elements (GRE) (AID 2282947). As to conditions: HepG2 GRE cis-reporter, Attagene multiplex mRNA; actives raise or lower the signal. In short, it runs like this:
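Cells (HepG2) bearing transfected cis-promoter reporter transcription units were treated with chemical for 24 hours. Reporter mRNA was measured via RT-PCR with capillary electrophoresis, and activity was fitted in both directions relative to DMSO.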

Assay [13] in a line: ATG_ISRE_CIS: Attagene CIS-FACTORIAL HepG2 Assay for human Interferon Regulatory Factor 1 (IRF1) binding to an Interferon-Stimulated Response Element (ISRE) (AID 2282948). As to conditions: HepG2 ISRE cis-reporter (Attagene), mRNA transcription readout; actives raise or lower the signal. The method in brief: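 Multiplexed mRNA reporter readout in human liver HepG2 cells: cis-element-driven reporters transfected, compound added for 24 h, transcripts amplified, fluorescently labelled and sized by capillary electrophoresis; curve fitting bidirectional against DMSO.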

The nature of assay [14]: ATG_M_06_CIS: Attagene CIS-FACTORIAL HepG2 Assay for M06 Transcription Factor (Internal Marker) (AID 2282950). As to conditions: HepG2 Attagene CIS-FACTORIAL M06 internal marker reporter; actives raise or lower the signal. The method in brief:
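Steps: transfect HepG2 with multiplexed cis-element reporter constructs; dose chemical 24 h; extract RNA with DNase treatment; reverse-transcribe, PCR-amplify, 6-FAM label, HpaI digest; separate fragments by capillary electrophoresis. Activity fitted both directions versus DMSO.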

Assay [15] addresses Hypoxia-inducible factor 1-alpha (Homo sapiens) (UniProt Q16665). Nature of the assay: ATG_HIF1a_CIS: Attagene CIS-FACTORIAL HepG2 Assay for human Hypoxia Inducible Factor 1 (HIF1A) (AID 2282951). As to conditions: HepG2 Attagene cis-factorial HIF1a reporter transcription; actives raise or lower the signal. The method in brief: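 Activity is fitted in both directions relative to DMSO. Reporter transcripts are read by RT-PCR, fluorescent primer extension and capillary electrophoresis after 24 h chemical treatment. The cells are HepG2 carrying transiently transfected cis-element-driven reporter units responding to endogenous factors.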

Assay [16] addresses Hepatocyte nuclear factor 6 (Homo sapiens) (UniProt Q9UBC0). Nature of the assay: ATG_HNF6_CIS: Attagene CIS-FACTORIAL HepG2 Assay for human Hepatocyte Nuclear Factor 6 (HNF6) (AID 2282952). As to conditions: HepG2 Attagene cis-factorial HNF6 reporter transcription; actives raise or lower the signal. The method in brief: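 Using cis-element reporters in HepG2 liver cells, the assay tracks endogenous factor-driven transcription 24 h post-dosing. Signal comes from 6-FAM-labelled, HpaI-digested RT-PCR fragments, with gain or loss scored against DMSO.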

In assay [17] the target is Heat shock factor protein 1 (Homo sapiens) (UniProt Q00613). Nature of the assay: ATG_HSE_CIS: Attagene CIS-FACTORIAL HepG2 Assay for human Heat Shock Transcription Factor 1 (HSE) (AID 2282953). As to conditions: HepG2 HSE cis-reporter, Attagene RNA transcription; actives raise or lower the signal. In short, it runs like this: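 Cells were transfected with cis-element-driven reporter constructs, dosed for 24 h, then total RNA was reverse-transcribed and reporter cDNA amplified, FAM-labelled and digested with HpaI. Fragments were resolved by capillary electrophoresis; gain or loss was fitted against DMSO.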

Assay [18] in a line: ATG_MRE_CIS: Attagene CIS-FACTORIAL HepG2 Assay for human Metal Responsive Element (MRE) (AID 2282954). As to conditions: HepG2 MRE cis-reporter transcription, Attagene multiplex; actives raise or lower the signal. The method in brief: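 Cells were transfected with cis-promoter reporter transcription units, then dosed for 24 h. RNA was reverse-transcribed, amplified, fluorescently labelled and resolved by capillary electrophoresis, and activity was fitted in both directions relative to DMSO.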

A short description of assay [19]: ATG_PBREM_CIS: Attagene CIS-FACTORIAL HepG2 Assay for human Phenobarbital-responsive Enhancer Module (PBREM) (AID 2282955). The conditions noted are these: HepG2 PBREM cis-reporter, Attagene multiplexed transcription; actives raise or lower the signal. The method in brief:
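Endogenous transcription factor activity was read from reporter transcripts in transiently transfected human HepG2 liver cells after 24 h dosing. RT-PCR products were fluorescently labelled, HpaI-cut and sized by capillary electrophoresis; activity fitted bidirectionally against DMSO baseline.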

Assay [20] in a line: ATG_M_32_CIS: Attagene CIS-FACTORIAL HepG2 Assay for M32 Transcription Factor (Internal Marker) (AID 2282949).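 Further: background control marker of the multiplexed CIS panel rather than a real target.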 As to conditions: HepG2 Attagene cis-factorial M32 reporter, mRNA; actives raise or lower the signal. In short, it runs like this:
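HepG2 transfectants (cis-regulated reporter transcription units) dosed 24 h. Reporter mRNA by RT-PCR plus CE, analysed as gain or loss relative to DMSO.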

Chain of Transcription factor E2F1 (Homo sapiens) (Q01094 whole entry, looked up): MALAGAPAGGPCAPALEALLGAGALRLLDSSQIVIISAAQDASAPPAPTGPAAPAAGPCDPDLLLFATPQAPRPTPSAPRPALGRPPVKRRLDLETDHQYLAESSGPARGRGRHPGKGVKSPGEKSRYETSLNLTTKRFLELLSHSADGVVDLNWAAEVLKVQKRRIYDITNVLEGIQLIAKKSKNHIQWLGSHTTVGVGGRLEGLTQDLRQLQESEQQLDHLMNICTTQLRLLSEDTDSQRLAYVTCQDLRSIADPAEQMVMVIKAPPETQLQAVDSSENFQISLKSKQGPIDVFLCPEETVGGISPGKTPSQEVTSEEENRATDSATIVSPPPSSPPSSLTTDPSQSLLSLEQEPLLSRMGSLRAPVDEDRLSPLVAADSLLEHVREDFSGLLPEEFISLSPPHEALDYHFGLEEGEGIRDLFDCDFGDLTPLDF
Chain of Hepatocyte nuclear factor 3-beta (Homo sapiens) (Q9Y261 whole entry, looked up): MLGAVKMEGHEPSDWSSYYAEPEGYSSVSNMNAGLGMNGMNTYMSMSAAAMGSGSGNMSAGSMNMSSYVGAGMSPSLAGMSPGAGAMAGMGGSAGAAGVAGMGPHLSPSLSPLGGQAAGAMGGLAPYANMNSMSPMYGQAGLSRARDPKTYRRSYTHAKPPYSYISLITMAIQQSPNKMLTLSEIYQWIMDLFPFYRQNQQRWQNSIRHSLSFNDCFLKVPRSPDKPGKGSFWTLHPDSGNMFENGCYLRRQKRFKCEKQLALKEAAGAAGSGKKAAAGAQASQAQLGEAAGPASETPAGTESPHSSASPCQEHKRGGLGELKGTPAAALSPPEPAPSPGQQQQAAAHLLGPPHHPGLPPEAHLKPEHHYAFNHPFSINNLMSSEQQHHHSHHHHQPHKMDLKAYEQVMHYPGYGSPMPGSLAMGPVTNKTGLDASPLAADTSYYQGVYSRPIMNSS
Chain of Heat shock factor protein 1 (Homo sapiens) (Q00613 whole entry, looked up, the tested form may be a part): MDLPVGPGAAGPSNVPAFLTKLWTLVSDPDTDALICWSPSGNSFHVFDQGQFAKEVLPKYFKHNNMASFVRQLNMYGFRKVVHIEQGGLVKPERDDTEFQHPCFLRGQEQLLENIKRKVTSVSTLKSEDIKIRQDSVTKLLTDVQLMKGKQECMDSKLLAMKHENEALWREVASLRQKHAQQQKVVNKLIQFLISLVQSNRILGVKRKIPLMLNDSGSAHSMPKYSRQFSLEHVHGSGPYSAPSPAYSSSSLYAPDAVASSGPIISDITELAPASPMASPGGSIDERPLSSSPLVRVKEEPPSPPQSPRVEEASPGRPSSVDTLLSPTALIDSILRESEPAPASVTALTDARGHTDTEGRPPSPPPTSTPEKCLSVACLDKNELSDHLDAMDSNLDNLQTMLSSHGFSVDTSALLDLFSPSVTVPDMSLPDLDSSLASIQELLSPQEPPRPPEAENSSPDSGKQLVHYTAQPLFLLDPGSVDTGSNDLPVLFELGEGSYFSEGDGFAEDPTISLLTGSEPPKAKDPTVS
Chain of Hepatocyte nuclear factor 6 (Homo sapiens) (Q9UBC0 whole entry, looked up, the tested form may be a part): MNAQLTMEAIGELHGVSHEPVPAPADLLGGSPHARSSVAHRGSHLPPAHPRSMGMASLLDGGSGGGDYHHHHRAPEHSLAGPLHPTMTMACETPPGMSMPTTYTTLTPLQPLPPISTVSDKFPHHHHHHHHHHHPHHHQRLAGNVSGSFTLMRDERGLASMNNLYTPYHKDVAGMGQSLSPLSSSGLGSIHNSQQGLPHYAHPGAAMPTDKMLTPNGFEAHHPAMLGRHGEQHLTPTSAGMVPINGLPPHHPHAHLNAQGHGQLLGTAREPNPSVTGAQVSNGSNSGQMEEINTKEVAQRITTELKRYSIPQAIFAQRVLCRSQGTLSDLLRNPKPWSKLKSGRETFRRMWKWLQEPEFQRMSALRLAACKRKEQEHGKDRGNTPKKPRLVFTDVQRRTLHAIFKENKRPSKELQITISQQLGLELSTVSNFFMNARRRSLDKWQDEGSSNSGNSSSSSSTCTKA
Chain of Hypoxia-inducible factor 1-alpha (Homo sapiens) (Q16665 whole entry, looked up): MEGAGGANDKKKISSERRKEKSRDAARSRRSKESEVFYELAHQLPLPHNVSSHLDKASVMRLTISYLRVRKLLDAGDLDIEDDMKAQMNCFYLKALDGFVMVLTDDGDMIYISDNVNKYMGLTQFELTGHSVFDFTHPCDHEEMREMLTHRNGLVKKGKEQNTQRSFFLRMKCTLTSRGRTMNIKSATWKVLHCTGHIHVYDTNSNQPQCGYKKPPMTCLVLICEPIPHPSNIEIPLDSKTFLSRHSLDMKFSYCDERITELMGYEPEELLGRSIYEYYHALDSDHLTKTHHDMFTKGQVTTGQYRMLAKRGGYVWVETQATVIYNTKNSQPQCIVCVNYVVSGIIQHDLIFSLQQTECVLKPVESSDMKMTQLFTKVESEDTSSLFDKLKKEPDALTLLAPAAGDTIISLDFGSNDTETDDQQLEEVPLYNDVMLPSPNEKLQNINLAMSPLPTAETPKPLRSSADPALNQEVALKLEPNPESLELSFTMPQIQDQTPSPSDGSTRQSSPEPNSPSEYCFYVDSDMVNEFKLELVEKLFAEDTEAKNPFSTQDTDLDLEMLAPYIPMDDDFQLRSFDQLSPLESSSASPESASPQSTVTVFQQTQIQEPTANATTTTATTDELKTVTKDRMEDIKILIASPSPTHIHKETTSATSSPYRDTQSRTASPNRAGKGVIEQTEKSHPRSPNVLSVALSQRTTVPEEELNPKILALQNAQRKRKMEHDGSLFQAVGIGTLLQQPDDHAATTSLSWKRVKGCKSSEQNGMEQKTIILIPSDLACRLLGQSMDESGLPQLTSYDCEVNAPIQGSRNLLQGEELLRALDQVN

With `O=S(=O)(O)CCC(F)(F)C(F)(F)C(F)(F)C(F)(F)C(F)(F)C(F)(F)F`, the molecule was called inactive in assay [1], in assay [2], in assay [3], in assay [4], in [5] and in [6]. Moreover, the molecule was called inactive in assay [7], in assay [8], in assay [9], in assay [10], in assay [11] and in assay [12]. Besides, the molecule was classed as inactive in assay [13], in assay [14], in assay [15], in assay [16], in assay [17] and in assay [18]. For the same molecule, in [19], the result was inactive.
As to `S=P(N1CC1)(N1CC1)N1CC1`, the result in [1], in [2], in assay [3], in [4], in [5] and in assay [6] was inactive. Besides, the result in [7], in [8], in assay [9], in assay [10], in [11] and in [12] was inactive. The molecule was classed as inactive in [13], in [20], in [14], in [15], in assay [17] and in [18]. Further, the outcome in assay [19] was inactive.
For the molecule `Nc1ccn([C@@H]2O[C@H](CO)[C@@H](O)[C@@H]2O)c(=O)n1`, the call in assay [1], in assay [2], in [3], in assay [4], in assay [5] and in assay [7] was inactive. The outcome in assay [8], in [9], in [10], in assay [11], in assay [12] and in assay [13] was inactive. The call in [20], in assay [14], in assay [15], in assay [16], in assay [17] and in assay [18] was inactive. The result in assay [19] was inactive. The AC50 in assay [6] was 6.66 µM (active).
In the case of `O=S1(=O)CCCO1`, the call in assay [1], in assay [2], in assay [3], in [4], in [5] and in assay [6] was inactive. For the same molecule, the molecule was classed as inactive in assay [7], in assay [8], in assay [9], in [10], in assay [11] and in assay [12]. The result in [13], in [20], in assay [14], in [15], in assay [17] and in assay [19] was inactive.
`C[Si](C)(C)C(F)(F)C(F)(F)C(F)(F)F`: the molecule was classed as inactive in [1], in [2], in [3], in assay [4], in [5] and in assay [6]. Further, the call in assay [7], in [8], in assay [9], in assay [10], in assay [11] and in assay [12] was inactive. The molecule was classed as inactive in assay [13], in [20], in [14], in [15], in assay [16] and in assay [17]. Besides, the result in assay [18] and in assay [19] was inactive.
For the molecule `O=C(Cl)C(F)(F)C(F)(F)C(F)(F)C(=O)Cl`, the result in assay [1], in [2], in assay [3], in assay [4], in assay [5] and in assay [6] was inactive. In addition, the molecule was classed as inactive in [7], in [8], in assay [9], in assay [10], in [11] and in assay [12]. In addition, the molecule was called inactive in [13], in assay [20], in assay [14], in assay [15], in assay [17] and in [19].

Broadly, the AC50 is the midpoint of the concentration-response curve, whichever way the signal moves.
